In PubChem BioAssay (EPA / NIEHS):
Calls of active or inactive are those of the source. Rule for the calls: active = hit-call score of the fitted dose curve at least 0.9, where 1 is the maximum; inactive = score below 0.9.

Tests used:
[1] = read-out: Plasminogen activator inhibitor-1 (PAI1), SERPINE1 (gene 5054); experiment: BSK_hDFCGF_PAI1: BioMAP Diversity Plus: hDFCGF Assay for Plasminogen activator inhibitor-1 (PAI1) Biomarker Activity (AID 2283066); conditions: primary human foreskin fibroblasts; actives raise or lower the signal
Outline: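 Human foreskin fibroblasts in the hDFCGF system were dosed with compound for 24 h; PAI-1 was quantified by ELISA. Bidirectional curve fitting used DMSO as negative control and baseline.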

[2] = read-out: Intercellular Adhesion Molecule 1 (ICAM1), ICAM1 (gene 3383); experiment: BSK_KF3CT_ICAM1: BioMAP Diversity Plus: KF3CT Assay for Intercellular Adhesion Molecule 1 (ICAM1) Biomarker Activity (AID 2283067); conditions: primary human keratinocytes with fibroblasts; actives raise or lower the signal
Outline: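 Cell-surface ICAM-1 was measured by ELISA 24 h after dosing primary human skin keratinocytes co-cultured with fibroblasts. Parallel SRB staining tracked overt cytotoxicity. Gain or loss of signal was fitted relative to DMSO.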

[3] = read-out: Interferon-gamma inducible Protein 10 (IP10), CXCL10 (gene 3627); experiment: BSK_KF3CT_IP10: BioMAP Diversity Plus: KF3CT Assay for Interferon-gamma inducible Protein 10 (IP10) Biomarker Activity (AID 2283068); conditions: primary human keratinocytes with fibroblasts; actives raise or lower the signal
Outline: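 KF3CT co-culture (keratinocytes + foreskin fibroblasts), 24 h compound, IP-10 by ELISA; bidirectional fit vs DMSO baseline.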

[4] = BSK_KF3CT_SRB: Viability Assessment in the BioMAP Diversity Plus: KF3CT Assay (AID 2283069); conditions: primary human keratinocytes with fibroblasts;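 note: total protein by sulforhodamine B staining as a cytotoxicity measure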
Outline: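 Human keratinocyte and foreskin fibroblast co-culture exposed to chemical for 24 h. Total protein measured in parallel cultures by 0.1% sulforhodamine B staining after 10% TCA fixation, read at 560 nm; bidirectional fit relative to DMSO.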

[5] = read-out: Interleukin-1 alpha (IL1a), IL1A (gene 3552); experiment: BSK_KF3CT_IL1a: BioMAP Diversity Plus: KF3CT Assay for Interleukin-1 alpha (IL1a) Biomarker Activity (AID 2283070); conditions: primary human keratinocytes with fibroblasts; actives raise or lower the signal
Outline: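 Primary human keratinocyte plus foreskin fibroblast co-culture, dosed and measured at 24 h in 96-well plates. IL-1a level quantified by ELISA; bidirectional fit relative to DMSO.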

[6] = read-out: TIMP metallopeptidase inhibitor 2 (TIMP2), TIMP2 (gene 7077); experiment: BSK_KF3CT_TIMP2: BioMAP Diversity Plus: KF3CT Assay for TIMP metallopeptidase inhibitor 2 (TIMP2) Biomarker Activity (AID 2283071); conditions: primary human keratinocytes with fibroblasts; actives raise or lower the signal
Outline: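 Human primary keratinocyte/foreskin fibroblast co-culture dosed with chemical and sampled at 24 h. TIMP-2 levels quantified by ELISA; bidirectional fitting against DMSO negative control as baseline.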

[7] = read-out: Transforming growth factor beta 1 (TGFb1), TGFB1 (gene 7040); experiment: BSK_KF3CT_TGFb1: BioMAP Diversity Plus: KF3CT Assay for Transforming growth factor beta 1 (TGFb1) Biomarker Activity (AID 2283072); conditions: primary human keratinocytes with fibroblasts; actives raise or lower the signal
Outline: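 Human keratinocyte plus foreskin fibroblast primary co-culture, dosed with chemical for 24 h. TGF-b1 quantified by ELISA. Activity fitted bidirectionally against DMSO negative control as baseline.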

[8] = read-out: Matrix Metallopeptidase 9 (MMP9), MMP9 (gene 4318); experiment: BSK_KF3CT_MMP9: BioMAP Diversity Plus: KF3CT Assay for Matrix Metallopeptidase 9 (MMP9) Biomarker Activity (AID 2283074); conditions: primary human keratinocytes with fibroblasts; actives raise or lower the signal
Outline: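 Human keratinocyte and foreskin fibroblast co-culture exposed to chemicals for 24 h; MMP9 biomarker measured by ELISA, bidirectional fitting relative to DMSO; cytotoxicity tracked by SRB total protein staining in parallel cultures.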

[9] = read-out: urokinase plasminogen activator (uPA), PLAU (gene 5328); experiment: BSK_KF3CT_uPA: BioMAP Diversity Plus: KF3CT Assay for urokinase plasminogen activator (uPA) Biomarker Activity (AID 2283075); conditions: primary human keratinocytes with fibroblasts; actives raise or lower the signal
Outline: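 Primary human keratinocyte/foreskin fibroblast co-culture exposed to chemical; uPA measured by ELISA at 24 h. Bidirectional fit versus DMSO, with parallel SRB total-protein staining for cytotoxicity.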

CD40, CD40 (gene 958) = experiment: BSK_LPS_CD40: BioMAP Diversity Plus: LPS Assay for CD40 Biomarker Activity (AID 2283076); conditions: primary human HUVEC with PBMC; actives raise or lower the signal
Outline: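 In the LPS system of human endothelial cells with peripheral blood mononuclear cells, CD40 levels were read by ELISA 24 h post-treatment. Signal changes in either direction were fitted against the DMSO baseline, with parallel SRB protein staining.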

[10] = read-out: E-selectin (Homo sapiens) (UniProt P16581); experiment: BSK_LPS_Eselectin: BioMAP Diversity Plus: LPS Assay for Eselectin Biomarker Activity (AID 2283077); conditions: primary human HUVEC with PBMC; actives raise or lower the signal
Outline: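 E-selectin ELISA on LPS-stimulated endothelial cell/PBMC co-cultures, read 24 h post-treatment; gains and losses fitted against DMSO. Parallel SRB staining (0.1% SRB after 10% TCA fixation, 560 nm) flags overt cytotoxicity.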

[11] = read-out: Interleukin-8 (IL8), CXCL8 (gene 3576); experiment: BSK_LPS_IL8: BioMAP Diversity Plus: LPS Assay for Interleukin-8 (IL8) Biomarker Activity (AID 2283078); conditions: primary human HUVEC with PBMC; actives raise or lower the signal
Outline: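 ELISA read-out of IL-8 after 24 h chemical treatment of LPS-activated endothelial/PBMC human primary co-cultures. Changes either up or down relative to DMSO; overt cytotoxicity checked by sulforhodamine B staining in parallel wells.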

[12] = BSK_LPS_SRB: Viability Assessment in the BioMAP Diversity Plus: LPS Assay (AID 2283079); conditions: primary human HUVEC with PBMC;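 note: total protein by sulforhodamine B absorbance as a cytotoxicity measure; measured one day after compound addition; fitted in both directions against DMSO so loss or gain of signal counts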
Outline: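 SRB viability endpoint: cells fixed with 10% TCA, stained with 0.1% SRB, read at 560 nm, 24 h post-dose. HUVEC/PBMC co-culture; signal change in either direction scored relative to DMSO.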

[13] = read-out: Interleukin-1 alpha (IL1a), IL1A (gene 3552); experiment: BSK_LPS_IL1a: BioMAP Diversity Plus: LPS Assay for Interleukin-1 alpha (IL1a) Biomarker Activity (AID 2283080); conditions: primary human HUVEC with PBMC; actives raise or lower the signal
Outline: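 Readout is IL-1a level by ELISA, 24 h post-dose, fitted as gain or loss relative to DMSO. System: LPS-activated human primary co-culture of vascular endothelium and peripheral blood mononuclear cells, with parallel SRB total-protein cytotoxicity.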

[14] = read-out: Monocyte Chemoattractant Protein-1 (MCP1), CCL2 (gene 6347); experiment: BSK_LPS_MCP1: BioMAP Diversity Plus: LPS Assay for Monocyte Chemoattractant Protein-1 (MCP1) Biomarker Activity (AID 2283081); conditions: primary human HUVEC with PBMC; actives raise or lower the signal
Outline: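 Secreted MCP-1 read by ELISA at 24 h post-dosing in an LPS-activated co-culture of endothelial cells with peripheral blood mononuclear cells. Fits run in both directions, DMSO as baseline; parallel SRB staining tracks overt cytotoxicity.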

[15] = BSK_LPS_PGE2: BioMAP Diversity Plus: LPS Assay for Prostaglandin E2 (PGE2) Biomarker Activity (AID 2283082); conditions: primary human HUVEC with PBMC; actives raise or lower the signal;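 for AC50: secreted prostaglandin E2 measured by ELISA in LPS-stimulated co-culture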
Outline: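 HUVEC plus PBMC co-culture stimulated with LPS; secreted PGE2 quantified by ELISA 24 h after chemical dosing. Activity fitted bidirectionally against DMSO as negative control and baseline; parallel SRB total-protein staining served as cytotoxicity check.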

[16] = read-out: Macrophage colony-stimulating factor (MCSF), CSF1 (gene 1435); experiment: BSK_LPS_MCSF: BioMAP Diversity Plus: LPS Assay for Macrophage colony-stimulating factor (MCSF) Biomarker Activity (AID 2283083); conditions: primary human HUVEC with PBMC; actives raise or lower the signal
Outline: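 Bidirectional fitting against DMSO was applied to M-CSF levels read by ELISA at 24 h post-dose. The system pairs human umbilical vein endothelium with peripheral blood mononuclear cells; parallel SRB staining tracked cytotoxicity.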

[17] = read-out: Tissue Factor, F3 (gene 2152); experiment: BSK_LPS_TissueFactor: BioMAP Diversity Plus: LPS Assay for Tissue Factor Biomarker Activity (AID 2283084); conditions: primary human HUVEC with PBMC; actives raise or lower the signal
Outline: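 Compound was added to an endothelial cell/PBMC co-culture, and after 24 h tissue factor (CD142) was read by ELISA. Gain or loss of signal was fitted against a DMSO baseline, and parallel SRB staining (560 nm) tracked overt cytotoxicity.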

[18] = read-out: C-C motif chemokine 2 (Homo sapiens) (UniProt P13500); experiment: BSK_KF3CT_MCP1: BioMAP Diversity Plus: KF3CT Assay for Monocyte Chemoattractant Protein 1 (MCP1/CCL2) Biomarker Activity (AID 2283073); conditions: primary human keratinocytes with fibroblasts; actives raise or lower the signal
Outline: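 ELISA read-out of MCP-1, 24 h post-dose, in primary human skin keratinocytes co-cultured with fibroblasts. Parallel SRB staining monitors cytotoxicity; changes fitted both directions relative to DMSO.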

[19] = read-out: Tumor necrosis factor (Homo sapiens) (UniProt P01375); experiment: BSK_LPS_TNFa: BioMAP Diversity Plus: LPS Assay for Tumour Necrosis Factor alpha (TNFa) Biomarker Activity (AID 2283085); conditions: primary human HUVEC with PBMC; actives raise or lower the signal
Outline: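 Human umbilical vein endothelial cells co-cultured with PBMC were exposed to test chemical and TNFa measured by ELISA 24 h after dosing. Bidirectional curve fitting was done relative to DMSO as negative control and baseline.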

Sequence of E-selectin (Homo sapiens) (P16581 whole entry, looked up): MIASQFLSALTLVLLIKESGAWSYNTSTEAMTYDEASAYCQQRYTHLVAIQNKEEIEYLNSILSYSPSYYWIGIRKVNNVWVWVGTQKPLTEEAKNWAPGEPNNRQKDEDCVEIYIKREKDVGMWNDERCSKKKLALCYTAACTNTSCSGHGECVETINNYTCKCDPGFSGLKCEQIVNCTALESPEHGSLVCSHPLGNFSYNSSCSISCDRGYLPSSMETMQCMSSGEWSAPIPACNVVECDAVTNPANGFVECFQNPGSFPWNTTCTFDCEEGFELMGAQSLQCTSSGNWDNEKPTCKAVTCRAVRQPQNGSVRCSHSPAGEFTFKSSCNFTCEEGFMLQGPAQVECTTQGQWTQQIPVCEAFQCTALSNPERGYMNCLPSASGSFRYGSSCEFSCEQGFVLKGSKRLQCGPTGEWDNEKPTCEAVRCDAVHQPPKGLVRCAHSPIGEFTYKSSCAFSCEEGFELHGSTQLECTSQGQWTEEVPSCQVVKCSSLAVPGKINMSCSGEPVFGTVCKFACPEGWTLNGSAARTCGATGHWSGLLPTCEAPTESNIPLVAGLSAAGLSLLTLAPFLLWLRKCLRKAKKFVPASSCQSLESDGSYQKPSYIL
Sequence of Tumor necrosis factor (Homo sapiens) (P01375 whole entry, looked up): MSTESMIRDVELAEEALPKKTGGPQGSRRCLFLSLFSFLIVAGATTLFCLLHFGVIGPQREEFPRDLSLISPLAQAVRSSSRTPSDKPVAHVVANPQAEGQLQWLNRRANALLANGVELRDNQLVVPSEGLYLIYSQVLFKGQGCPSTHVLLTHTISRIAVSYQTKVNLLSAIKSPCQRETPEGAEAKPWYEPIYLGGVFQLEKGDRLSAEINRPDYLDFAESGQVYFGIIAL

[As]#[In]
outcome [1]: inactive
outcome [2]: inactive
outcome [3]: inactive
outcome [4]: inactive
outcome [5]: inactive
outcome [6]: inactive
outcome [7]: inactive
outcome [8]: inactive
outcome [9]: inactive
outcome (CD40, CD40 (gene 958)): inactive
outcome [10]: inactive
outcome [11]: inactive
outcome [12]: inactive
outcome [13]: inactive
outcome [14]: inactive
outcome [15]: inactive
outcome [16]: inactive
outcome [17]: inactive

Cc1ccc([N+](=O)[O-])cc1
outcome [1]: inactive
outcome [2]: inactive
outcome [3]: inactive
outcome [4]: inactive
outcome [5]: inactive
outcome [6]: inactive
outcome [7]: inactive
outcome [18]: inactive
outcome [8]: inactive
outcome [9]: inactive
outcome (CD40, CD40 (gene 958)): inactive
outcome [10]: inactive
outcome [11]: inactive
outcome [12]: inactive
outcome [13]: inactive
outcome [14]: inactive
outcome [15]: inactive
outcome [16]: inactive
outcome [17]: inactive

C[N+](C)(C)CC1CO1 (stereo unspecified)
outcome [1]: inactive
outcome [2]: inactive
outcome [3]: inactive
outcome [4]: inactive
outcome [5]: inactive
outcome [6]: inactive
outcome [7]: inactive
outcome [18]: inactive
outcome [8]: inactive
outcome [9]: inactive
outcome (CD40, CD40 (gene 958)): inactive
outcome [10]: inactive
outcome [11]: inactive
outcome [12]: inactive
outcome [13]: inactive
outcome [14]: inactive
outcome [15]: inactive
outcome [16]: inactive
outcome [17]: inactive

O=C1CCCO1
outcome [1]: inactive
outcome [2]: inactive
outcome [3]: inactive
outcome [4]: inactive
outcome [5]: inactive
outcome [6]: inactive
outcome [7]: inactive
outcome [18]: inactive
outcome [8]: inactive
outcome [9]: inactive
outcome (CD40, CD40 (gene 958)): inactive
outcome [10]: inactive
outcome [11]: inactive
outcome [12]: inactive
outcome [13]: inactive
outcome [14]: inactive
outcome [15]: inactive
outcome [16]: inactive
outcome [17]: inactive
outcome [19]: inactive

N#CC(Br)(Br)C(N)=O
outcome [1]: inactive
outcome [2]: inactive
outcome [3]: inactive
outcome [4]: inactive
outcome [5]: inactive
outcome [6]: inactive
outcome [7]: inactive
outcome [18]: inactive
outcome [8]: inactive
outcome [9]: inactive
outcome (CD40, CD40 (gene 958)): inactive
outcome [10]: inactive
outcome [11]: inactive
outcome [12]: inactive
outcome [13]: inactive
outcome [14]: inactive
outcome [15]: inactive
outcome [16]: inactive
outcome [17]: inactive
outcome [19]: inactive

CC(C)COC(=O)c1ccccc1C(=O)OCC(C)C
outcome [1]: inactive
outcome [2]: inactive
outcome [3]: inactive
outcome [4]: inactive
outcome [5]: inactive
outcome [6]: inactive
outcome [7]: inactive
outcome [18]: inactive
outcome [8]: inactive
outcome [9]: inactive
outcome (CD40, CD40 (gene 958)): inactive
outcome [10]: inactive
outcome [11]: inactive
outcome [12]: inactive
outcome [13]: inactive
outcome [14]: inactive
AC50 [15]: 9.78 µM (active)
outcome [16]: inactive
outcome [17]: inactive
outcome [19]: inactive
